Reference: PubChem BioAssay AID463190 (Sanford-Burnham Center for Chemical Genomics, 2010)
Among all 330,000 compounds or so, about 7,300 (2.2%) were called active. The entries come from a sample that favours actives as a whole. A number with no mark means an inactive call.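 Rule for the calls: active = inhibition of at least 40%; inactive = the rest.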

Test: growth inhibitors of tim10-1 mutant yeast, primary screen, luminescence, uHTS (AID 463190);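 note: mutant grown at 25 °C; 0% = DMSO wells with yeast and 100% = wells holding no yeast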
Conditions: S. cerevisiae tim10-1 ts strain growth, BacTiter-Glo, 24 h; at 20 µM; hits give high values

SMILES | inhibition
Cc1nc2ccccn2c1P(=S)(N1CCCCC1)N1CCCCC1 | 56.2% (active)
CN(C)C(=O)Oc1cc(=O)n2c3c(cccc13)CCC2 | 13.3%
CNP1(NC)=Nc2nn(-c3ccccc3)c(N)c2C(c2ccccc2)=N1 | -2.7%
O=C(CCCn1c(=O)[nH]c2cc(Cl)ccc2c1=O)N1CCC2(CC1)OCCO2 | 17.3%
O=C(O)CCn1cc(C=C2C(=O)NC(=S)NC2=O)c(-c2cccc(Br)c2)n1 | 23.4%
CC1C2Cn3c(nc4ccccc43)C1N(C)O2 (stereo not given) | -11.3%
CCCCCn1c(=O)c(C(=O)Nc2c(C)n(C)n(-c3ccccc3)c2=O)c(O)c2ccccc21 | 45.4% (active)
Fc1ccc(C2N3CCCN23)cc1 (stereo not given) | -13.4%
CCNc1nc2[nH]c(=O)c3c(c2s1)OC(N)=C(C#N)C3c1cccs1 (stereo not given) | -13.5%
N#CC1=C(N)Oc2c(c(=O)oc3ccccc23)C1c1ccccc1OC(=O)c1cccs1 (stereo not given) | 46.4% (active)
COC(=O)C1=C(c2ccc(F)cc2OCc2ccccc2)C[C@@H]2CC[C@H]1N2C(=O)NCc1ccc2[nH]ccc2c1 | 9.44%
CC(=O)N(C1=NCCCS1)c1ccccc1F | 3.96%
COc1cccc(N2C(=O)NC(=O)/C(=C\c3cn(C)c4ccccc34)C2=O)c1 | 13.4%
COC(=O)C1=C(c2cc3ccccc3s2)C[C@@H]2CC[C@H]1N2C(=O)NCCO | -17%
O=C(O)c1ccccc1NC(=O)C1C2CCC(O2)C1C(=O)O (stereo not given) | -7.62%
O=C1C2(Cl)C3(Cl)C4(Cl)C(Cl)(Cl)C5(Cl)C3(Cl)C1(Cl)C5(Cl)C24Cl (stereo not given) | -91.8%
O=C(COc1ccc2ccccc2c1)N1CCN(Cc2ccncc2)CC1 | 24.7%
CCCCn1c(=O)c(C(=O)Nc2ccccc2Cl)c(O)c2ccccc21 | 2.29%
COc1ccc2c(c1O)-c1cccc3c1[C@@H](C2)N(C)CC3 | -10%
COc1ccc(N2C(=O)/C(=C/c3ccco3)C(=O)NC2=S)cc1 | 23.1%
CCCCCn1c(=O)c(C(=O)NCc2ccccc2)c(O)c2ccccc21 | -27.8%
COc1cccc(N2C(=O)NC(=O)/C(=C\c3ccc([N+](=O)[O-])s3)C2=O)c1 | 70.3% (active)
COP(=O)(OC)C(NC(=O)c1ccc(C)cc1)C(Cl)(Cl)Cl (stereo not given) | 11%
O=C1NC(=O)N(c2ccccc2)C(=O)/C1=C/c1ccc([N+](=O)[O-])s1 | 81.2% (active)
CCc1ccc(OCC(=O)N2CCN(CC(=O)Nc3ccccc3Cl)CC2)cc1 | 12.7%
